PubChem BioAssay (Tox21)
Inconclusive results are not listed. Calls of active or inactive are those of the source. Calls follow the shape of the dose curve; as a rule, active = well fitted curve in the direction sought with a large enough effect in the repeat runs; inconclusive = weak or mixed curves; inactive = no such curve, though single readings can be large; an effect the other way counts as inactive or inconclusive.

Assay: qHTS RealTime-Glo MT Cell Viability Assay in HEK293 cells - 0 hour (AID 1224880); also: top concentration of the series differs between compounds; nearly all actives have a fitted effect of over 45% in size
Settings: RealTime-Glo luminescence; series mostly up to 76.8 µM; activity change, negative = cytotoxicity: at the top concentration
Summary of the method: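 qHTS format; HEK293 cells with NanoLuc/prosubstrate reagent, 37 C/5% CO2 for 5 h pre-dosing; compounds 23 nL in DMSO; luminescence at each time point reflects viable cells.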
% is scaled to controls: 0 for no effect and ±100 for the full control effect.

Structure (SMILES)	activity change, negative = cytotoxicity
SCCSCCS	-10.9% (inactive)
Cc1cccc(C(=O)O)c1[N+](=O)[O-]	-1.36% (inactive)
Cc1ccccc1N1CCN(CCc2nnc3n2CCCC3)CC1	-6.3% [at 35.3 µM] (inactive)
OC(CCN1CCCCC1)(c1ccccc1)c1ccccc1	8.75% [at 35.3 µM] (inactive)
CN(C)CCCNCCC#N	13.4% (inactive)
c1ccccc1	-0.212% (inactive)
O=CN1CCOCC1	-4.4% (inactive)
CC(Cl)COP(=O)(OCC(C)Cl)OCC(C)Cl (centres undefined)	7.3% (inactive)
CCC1COC(=O)O1 (centres undefined)	2.46% (inactive)
O=C1OC(=O)c2cc(Oc3ccc4c(c3)C(=O)OC4=O)ccc21	-4.45% (inactive)
CCN(CCC#N)c1ccccc1	-2.46% (inactive)
CCCCCCCC/C=C\CCCCCCCC(=O)OC[C@@H](O)[C@H]1OC[C@H](O)[C@H]1O	-9.58% (inactive)
CCC1Nc2cc(Cl)c(S(N)(=O)=O)cc2S(=O)(=O)N1 (centres undefined)	0.462% [at 35.3 µM] (inactive)
CNC(=O)NC	-0.505% (inactive)
CCC(CO)CO	3.81% (inactive)
NC(Cc1c[nH]c2ccccc12)C(=O)O (centres undefined)	-2.7% [at 35.3 µM] (inactive)

Assay: A CellTox Green Cytotoxicity Assay to monitor cytotoxicity in HEK293 cells - 32 hour (AID 1224881); also: nearly all actives have a fitted effect of over 40% in size
Settings: CellTox Green fluorescence; series mostly up to 76.8 µM; cytotoxicity increase: at the top concentration
Summary of the method: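 Each value comes from one timepoint of a single continuous run in which HEK293 cells with CellTox Green were exposed to compound for up to 40 h at 37 C, dye fluorescence rising with cell death.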

Structure (SMILES)	cytotoxicity increase
C[N+](C)(C)CC(O)CCl (centres undefined)	-0.595% (inactive)
CCNC(=O)/C=C/c1cccc(Br)c1	3.86% [at 35.3 µM] (inactive)
BrC/C=C/CBr	-1.01% [at 15.8 µM] (inactive)
O=C(O)c1c(Cl)ccc(Cl)c1Cl	1.4% (inactive)
CCCCCCCCCCCCCCCCI	-8.24% [at 15.8 µM] (inactive)
COc1ccc(OC)c(NC(=O)CC(C)=O)c1	1.21% (inactive)
CN(C)CCOCCN(C)CCO	-4.54% (inactive)
CCCCC/C=C/CC(=O)OC	-6.93% (inactive)
CCCCCCCCCCCCOC(C)=O	0.66% (inactive)
COc1cc2c3cc1Oc1cc(ccc1O)C[C@@H]1c4c(cc(OC)c(O)c4Oc4ccc(cc4)C[C@@H]3N(C)CC2)CC[N+]1(C)C	-9.43% [at 35.3 µM] (inactive)
O=C(O)CCNC(=O)c1ccccc1	-5.22% [at 35.3 µM] (inactive)
C=C[Si](C)(C)O[Si](C)(C)C=C	2.25% (inactive)
Nc1cc(C(=O)O)ccc1Cl	-11.8% (inactive)
NC(=O)C1(N2CCCCC2)CCN(CCCC(=O)c2ccc(F)cc2)CC1	-4.57% [at 35.3 µM] (inactive)
N#CCCOCCOCCC#N	-8.11% (inactive)
C[C@H](CCC(=O)NCC(=O)O)[C@H]1CC[C@H]2[C@@H]3[C@H](O)C[C@@H]4C[C@H](O)CC[C@]4(C)[C@H]3C[C@H](O)[C@]12C	2.63% (inactive)
CCS(=O)(=O)CCn1c([N+](=O)[O-])cnc1C	-0.152% [at 35.3 µM] (inactive)
CC(C)(c1ccc(Oc2ccc3c(c2)C(=O)OC3=O)cc1)c1ccc(Oc2ccc3c(c2)C(=O)OC3=O)cc1	-3.25% (inactive)
C=CCOc1c(Br)cc(Br)cc1Br	-10.2% (inactive)

Structure (SMILES)	cytotoxicity increase
O=C(O)/C=C/c1ccccc1	-9.06% (inactive)
CC1=NN(c2ccc(S(=O)(=O)O)cc2)C(=O)C1N=Nc1ccccc1 (centres undefined)	0.486% (inactive)
CCCCC(CC)C(=O)OC(C)C (centres undefined)	12.3% (inactive)
SCCSCCS	-2.66% (inactive)
Cc1cccc(C(=O)O)c1[N+](=O)[O-]	8.18% (inactive)
Cc1ccccc1N1CCN(CCc2nnc3n2CCCC3)CC1	-29.1% [at 35.3 µM] (inactive)
OC(CCN1CCCCC1)(c1ccccc1)c1ccccc1	4.06% [at 35.3 µM] (inactive)
CN(C)CCCNCCC#N	-8.66% (inactive)
c1ccccc1	-2.24% (inactive)
O=CN1CCOCC1	1.13% (inactive)
CC(Cl)COP(=O)(OCC(C)Cl)OCC(C)Cl (centres undefined)	0.283% (inactive)
CCC1COC(=O)O1 (centres undefined)	-5.47% (inactive)
O=C1OC(=O)c2cc(Oc3ccc4c(c3)C(=O)OC4=O)ccc21	-0.855% (inactive)
CCN(CCC#N)c1ccccc1	-3.48% (inactive)
CCCCCCCC/C=C\CCCCCCCC(=O)OC[C@@H](O)[C@H]1OC[C@H](O)[C@H]1O	-20.1% (inactive)
CCC1Nc2cc(Cl)c(S(N)(=O)=O)cc2S(=O)(=O)N1 (centres undefined)	-11.4% [at 35.3 µM] (inactive)
CNC(=O)NC	-12.5% (inactive)
CCC(CO)CO	-9.26% (inactive)
NC(Cc1c[nH]c2ccccc12)C(=O)O (centres undefined)	-9.31% [at 35.3 µM] (inactive)
